hgDAF-12 ag – H. glycines DAF-12 receptor agonists, primary screen, cell-based, luminescence, HEK293, GAL4 fusion, UAS-luciferase. Nuclear hormone receptor DAF-12 (Heterodera glycines), GAL4 fusion. HEK293 GAL4-hgDAF12 UAS-luciferase reporter, agonist luminescence; normalized to butyrate control. 370,000 compounds, 1.8% hits. activation, % at 6.8 µM;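 active means activation above a cutoff set at the mean of all screened compounds plus 3 SD, cut at about 10% in these data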
hcDAF-12 act – H. contortus DAF-12 nuclear receptor activators, primary screen, cell-based, luminescence, HEK293, lit1-tk-luc reporter. 370,000 compounds, 1.4% hits. HEK293 hcDAF-12 lit1-tk-luc reporter; 0% DMSO, 100% Δ7-dafachronic acid. activation, % at 6.8 µM. AID 652067, 2013;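 active means activation above the mean of all tested compounds plus 3 SD, cut at about 5.5% in these data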
DAX1 inh-1 – DAX1 (NR0B1) inhibitors on StAR promoter, primary screen, cell-based, luminescence, SF-1 (NR5A1), full-length DAX-1; HEK293T StAR-luciferase reporter, SF-1/DAX-1 repression relief; inhibition, % at 6.8 µM; 370,000 compounds, 1.1% hits; AID 652010, 2013;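 active means inhibition above the mean over all tested compounds plus 3 SD, cut at about 3.6% in these data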;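 further: higher inhibition means more luminescence from relief of DAX-1 repression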
ssDAF-12 act – S. stercoralis DAF-12 nuclear receptor activators, primary screen, cell-based, luminescence, HEK293, GRIP1 co-expression, lit1-tk-luc. activation, % at 6.8 µM. HEK293 ssDAF-12/GRIP1 lit1-tk-luc reporter; % of 3 µM dafachronic acid response. 370,000 compounds, 1% hits. Nuclear hormone receptor DAF-12 (Strongyloides stercoralis). AID 652126, 2013;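 active means activation above the mean over all tested compounds plus 3 SD, cut at about 0.9% in these data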
DAX1 inh-2 – DAX1 (NR0B1) inhibitors, primary screen, cell-based, HEK293, Gal4-DAX1, luciferase luminescence; Nuclear receptor subfamily 0 group B member 1 (Homo sapiens), P51843; inhibition, % at 6.75 µM; AID 504766, 2011; HEK293 Gal4-DAX1 luciferase reporter; 340,000 compounds, 0.99% hits;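 active means inhibition above the mean over all tested compounds plus 3 SD, cut at about 4.2% in these data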;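 further: inhibition shows as a rise in luminescence from relieved DAX1 repression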
Target sequence (P51843 207-470 limits assumed): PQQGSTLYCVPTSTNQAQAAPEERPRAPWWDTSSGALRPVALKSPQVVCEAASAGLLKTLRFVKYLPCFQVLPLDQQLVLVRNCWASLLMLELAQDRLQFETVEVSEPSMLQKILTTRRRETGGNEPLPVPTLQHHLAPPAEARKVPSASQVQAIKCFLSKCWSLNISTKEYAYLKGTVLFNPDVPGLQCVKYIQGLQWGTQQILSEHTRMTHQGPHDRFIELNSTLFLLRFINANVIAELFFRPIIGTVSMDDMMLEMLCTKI
DAX1 inh confirm – DAX1 (NR0B1) inhibitors relieving SF-1 repression, confirmation, cell-based, luminescence, HEK293T, full-length DAX-1, SF-1 activated StAR promoter; inhibition, % at 6.8 µM; 2,400 compounds, 87% hits; shares compounds with DAX1 inh-1; HEK293T StAR-promoter luciferase reporter, SF-1/DAX-1 repression; AID 652134, 2013;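 active means inhibition above the average of every tested compound plus 3 SD, cut at about 3.8% in these data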
SF1 mutant ctr – StAR reporter signal changes without DAX1, counter-screen for DAX1 inhibitor project, cell-based, luminescence, AF-2 mutant SF-1, transactivation; shares compounds with DAX1 inh-1; HEK293 StAR-luciferase, SF-1 AF2 mutant; inhibition, % at 6.8 µM; 2,400 compounds, 78% hits; AID 652136, 2013;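 active means inhibition above the mean of all tested compounds plus 3 SD, cut at about 3% in these data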
LXR ag – LXR agonists, Gal4 luciferase reporter, confirmation, counter-screen for hcDAF-12 agonist project, cell-based, luminescence, HEK293, H. contortus campaign. HEK293 Gal4-LXR tk-luc reporter, 24 h; normalized: DMSO 0%, positive control 100%. shares compounds with hcDAF-12 act. 3,400 tested, under 10 active. activation, % at 6.8 µM. AID 743027, 2013;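 active means mean percent activation of the reporter above a cutoff set as the average over tested compounds plus their standard deviation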
Target sequence (P55055 whole entry, looked up, the tested form may be a part): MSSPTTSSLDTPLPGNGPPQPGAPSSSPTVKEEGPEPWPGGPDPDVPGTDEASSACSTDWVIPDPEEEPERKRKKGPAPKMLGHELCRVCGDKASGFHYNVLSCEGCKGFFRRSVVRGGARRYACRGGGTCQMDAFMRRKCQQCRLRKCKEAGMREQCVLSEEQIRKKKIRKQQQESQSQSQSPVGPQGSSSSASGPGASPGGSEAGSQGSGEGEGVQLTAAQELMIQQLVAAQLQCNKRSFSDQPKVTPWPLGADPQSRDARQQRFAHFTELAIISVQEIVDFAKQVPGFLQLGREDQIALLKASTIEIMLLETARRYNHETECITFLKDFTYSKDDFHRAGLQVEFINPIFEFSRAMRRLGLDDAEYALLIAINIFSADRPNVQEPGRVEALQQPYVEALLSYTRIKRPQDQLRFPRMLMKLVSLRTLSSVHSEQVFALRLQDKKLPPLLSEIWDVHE
hcDAF12 ag – H. contortus DAF-12 receptor agonists, confirmation, cell-based, luminescence, HEK293, lit1-tk-luc, triplicate | HEK293 hcDAF-12 lit1-tk-luc reporter; % of Δ7-dafachronic acid response | 3,400 compounds, 61% hits | shares compounds with hcDAF-12 act | activation, % at 6.8 µM | AID 743032, 2013;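 active means mean activation across triplicate tests above the threshold derived from the earlier primary screen, cut at about 5.5% in these data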
hgDAF12 ag – H. glycines DAF-12 receptor agonists, confirmation, cell-based, luminescence, HEK293, GAL4-LBD fusion; 3,300 compounds, 80% hits; HEK293 GAL4-hgDAF12 luciferase reporter, agonist mode; percent of butyrate response; activation, % at 6.8 µM; shares compounds with hgDAF-12 ag;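 active means mean activation over triplicate wells above the hit cutoff derived from the earlier primary screen, cut at about 11% in these data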
LXRb DAF12 ctr – LXR agonists, Gal4 luciferase reporter, confirmation, counter-screen for hgDAF-12 agonist project, cell-based, luminescence, HEK293, H. glycines campaign; shares compounds with hgDAF-12 ag; AID 743051, 2013; 3,300 tested, under 10 active; 24 h; activation, % at 6.8 µM;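 active means mean activation of the triplicate above a set limit carried over from the primary screen, none filed active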
Of the large screens only hits and unclear results are named; the others gave an inactive call (follow-up assays come after a bar, where shown). Shown are actives, neighbours in structure and some others; about 4.1% of the full set was active somewhere.

COCCNc1nnc(SCC(=O)NNC(=O)c2ccc([N+](=O)[O-])cc2)s1	none
COc1ccc(-c2csc(Nc3ccccc3)n2)cc1	hgDAF-12 ag 21, DAX1 inh-1 7.4 | DAX1 inh confirm 13 | SF1 mutant ctr 8.2 | hgDAF12 ag 20 | LXRb DAF12 ctr inactive
Cc1ccc2nc(-c3ccccc3N)[nH]c2c1	hgDAF-12 ag 22, hcDAF-12 act 9.2, DAX1 inh-1 5.1 | DAX1 inh confirm 14 | SF1 mutant ctr 5.9 | LXR ag inactive | hcDAF12 ag 10.0 | hgDAF12 ag 19 | LXRb DAF12 ctr inactive
CC(=O)c1sc(NC(=O)c2cccc(C)c2)nc1C	hgDAF-12 ag 20, DAX1 inh-1 4.6, DAX1 inh-2 7.0 | DAX1 inh confirm 5.9 | SF1 mutant ctr 5.4 | hgDAF12 ag 15 | LXRb DAF12 ctr inactive
COc1cccc2[nH]c(C(=O)NCCCN3CCCC3=O)cc12	none
C=CCN1[C@H](CC(C)C)COc2cc(F)ccc2S1(=O)=O	none (no result: DAX1 inh-2)
CCCCCCNC(=O)C1CSCCS(=O)(=O)N1Cc1ccc(OC)cc1 (stereo unspecified)	none (no result: DAX1 inh-2)
O=C(NCc1ccco1)C1CCCN(S(=O)(=O)c2ccc(F)cc2)C1 (stereo unspecified)	none (no result: DAX1 inh-2)
COC(=O)C1(C)NC(c2cccc(C)c2)C2C(=O)N(c3ccccc3)C(=O)C21 (stereo unspecified)	none
C#CCN1CC(N(C)CCOC(=O)c2ccc(OC)c(OC)c2)CS1(=O)=O (stereo unspecified)	none (no result: DAX1 inh-2)
O=C(CSc1cnc2ccccc2n1)c1ccc(F)cc1	hgDAF-12 ag 19, hcDAF-12 act 9.2, DAX1 inh-1 5.4, ssDAF-12 act 1.1 | DAX1 inh confirm 7.3 | SF1 mutant ctr 4.4 | LXR ag inactive | hcDAF12 ag inactive | hgDAF12 ag 17 | LXRb DAF12 ctr inactive
Cc1nn(-c2ccccc2)c(C)c1/C=N/Nc1nc2ccccc2[nH]1	hgDAF-12 ag 22, hcDAF-12 act 9.1, DAX1 inh-1 6.4, ssDAF-12 act 1.8 | DAX1 inh confirm 17 | SF1 mutant ctr 8.5 | LXR ag inactive | hcDAF12 ag 8.9 | hgDAF12 ag 17 | LXRb DAF12 ctr inactive
O=C1C(=Cc2cccs2)CCc2ccccc21	hgDAF-12 ag 18, hcDAF-12 act 9.4, DAX1 inh-1 7.7, ssDAF-12 act 1.4 (no result: DAX1 inh-2) | DAX1 inh confirm 12 | SF1 mutant ctr 6.2 | LXR ag inactive | hcDAF12 ag 8.7 | hgDAF12 ag 18 | LXRb DAF12 ctr inactive
C#CCN1C(=O)[C@@](O)(c2cccn2C)c2cc(F)ccc21	none (no result: DAX1 inh-2)
CC(C)C[C@H]1COc2cc(Br)ccc2S(=O)(=O)N1Cc1cccc(Cl)c1	none (no result: DAX1 inh-2)
O=C(N/N=C/c1sc(N2CCCCC2)nc1-c1cccs1)C1CC1	none
COC(=O)[C@]12C[C@H](CC(=O)NCc3ccc(OC)c(OC)c3)C(=O)N(Cc3ccc(Cl)cc3Cl)C1=C[C@H](C(C)(C)C)O[C@@H]2C	none (no result: DAX1 inh-2)
N#C/C(=N\Nc1ccc(Cl)cc1)C(=N)N1CCCCCC1	hgDAF-12 ag 18, DAX1 inh-1 7.6, DAX1 inh-2 10 | DAX1 inh confirm 22 | SF1 mutant ctr 8.8 | hgDAF12 ag 24 | LXRb DAF12 ctr inactive
O=C(CSC(=S)N1CCSCC1)c1ccccc1	hgDAF-12 ag 18, DAX1 inh-1 5.0 | DAX1 inh confirm 12 | SF1 mutant ctr 6.9 | hgDAF12 ag 19 | LXRb DAF12 ctr inactive
Cc1cc(-c2nc3ccccc3[nH]2)ccc1N	hgDAF-12 ag 15, hcDAF-12 act 6.4, DAX1 inh-1 8.0, ssDAF-12 act 1.2 | DAX1 inh confirm 14 | SF1 mutant ctr 7.2 | hgDAF12 ag 17 | LXRb DAF12 ctr inactive
COc1nc(C)ccc1-c1noc(-c2ccco2)n1	hgDAF-12 ag 15, hcDAF-12 act 7.8, DAX1 inh-1 5.0 | DAX1 inh confirm 12 | SF1 mutant ctr 5.4 | LXR ag inactive | hcDAF12 ag 6.6 | hgDAF12 ag 15 | LXRb DAF12 ctr inactive
COC(=O)c1sc2nc3c(cc2c1N)CCCC3	hgDAF-12 ag 25, hcDAF-12 act 6.5, DAX1 inh-1 5.1 | DAX1 inh confirm 13 | SF1 mutant ctr 6.8 | hgDAF12 ag 18 | LXRb DAF12 ctr inactive
COc1ccccc1C(=O)NCC(=O)NCc1cc(=O)n(C)c(=O)n1C	none
O=C1C2C3c4ccccc4C(c4ccccc43)C2C(=O)N1c1nc(-c2ccccc2)cs1 (stereo unspecified)	none
CCCCOc1ccc(C(=O)NCC(=O)OCCCOC(=O)CNC(=O)c2ccc(OCCCC)cc2)cc1	none
N#C/C(=N\Nc1ccccc1[N+](=O)[O-])C(=N)N1CCCCC1	hgDAF-12 ag 14, hcDAF-12 act 7.9, DAX1 inh-1 8.0, ssDAF-12 act 1.0, DAX1 inh-2 7.4 | DAX1 inh confirm 14 | SF1 mutant ctr 8.1 | LXR ag inactive | hcDAF12 ag 8.6 | hgDAF12 ag 18 | LXRb DAF12 ctr inactive
O=C(O)c1ccc(N/N=C/c2cc3ccccc3nc2Cl)cc1	hgDAF-12 ag 17, hcDAF-12 act 5.6, DAX1 inh-1 5.4, DAX1 inh-2 4.3 | DAX1 inh confirm 14 | SF1 mutant ctr 5.7 | hgDAF12 ag 12 | LXRb DAF12 ctr inactive

Assay outcomes: PubChem BioAssay, The Scripps Research Institute Molecular Screening Center
